Test results published in PubChem BioAssay AID493167 (Broad Institute, 2011).
Active and inactive are the calls of the source.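 The calls were made as follows: active = signal falls and fitted half-maximal concentration is at most ten times the sample's top valid dose; inconclusive = flat fit with 30 to 70% inhibition, or poor fit; inactive = change in the rising direction, plus the rest.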

System: LuxS (S-ribosylhomocysteine lyase), bacterial
Assay: LuxS enzyme inhibitors, dose response, biochemical, dry powder, set 3, absorbance (AID 493167)
Settings: purified Co-LuxS, SRH turnover, DTNB absorbance 412 nm; series mostly up to 35 µM

Row | Compound | outcome
1 | O=S(=O)(Nc1cccnc1)c1ccc(Oc2ccccc2)cc1 | inactive
2 | O=S(=O)(Nc1ccccn1)c1ccccc1 | inactive
3 | Cc1noc(C)c1S(=O)(=O)Nc1ccc2c(c1)C(=O)N([C@@H](C)CO)C[C@@H](C)[C@@H](CN(C)Cc1ccc(Oc3ccccc3)cc1)O2 | inactive
4 | C[C@@H]1CN([C@H](C)CO)C(=O)c2ccccc2-c2ccccc2CO[C@@H]1CN(C)Cc1ccc(Oc2ccccc2)cc1 | inactive
